Source: PubChem (several laboratories)
CSC inhib – cancer stem cell inhibition; cancer stem cell-like cells viability, luminescence; inhibition, % at 7.5 µM; 1.1% of 300,000 active; in the data active = inhibition above about 75%; inconclusive = no clear call, values can overlap the other calls; tested in HMLE shEcad cells
Mdm2 MdmX PPI – disrupts the human Mdm2-MdmX interaction; SaOS-2 split-luciferase Mdm2/MdmX complementation, luminescence; inhibition, % at 8 µM; 3% of 330,000 active;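 active = inhibition of at least 50% at 8 µM in the primary screen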
Calb FLC – affects C. albicans growth with fluconazole. C. albicans CaCi-2 (fluconazole-resistant clinical isolate) + fluconazole, Alamar Blue growth, 48 h. growth inhibition, % (concentration not given with the values). 0.57% of 300,000 active;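 active = growth inhibition above about 58% in most replicates, limit read from the data, passing the limit was not always enough; inconclusive = exactly half the replicates above a set limit; inactive = most replicates below a set limit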;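 also: all wells also contain fluconazole at 8 µg/ml as a sub-toxic cotreatment; 0% = median of DMSO wells and 100% = median of geldanamycin control wells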
Beta cell apopt – beta cell apoptosis inhibition. INS-1E cytokine-induced death, ATP luminescence, 48 h; percent of positive-control rescue, neutral wells zero. protection from apoptosis, % (no concentration beside the values). 0.8% of 300,000 active. AID 435005;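 active = Every replicate reaches about 75%, or at least half do and their mean reaches it too, limit read from the data; inconclusive = At least half of replicates reach the limit but their mean does not; inactive = Under half of replicates reach the limit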;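 also: 0% = cytokine-treated negative control wells and 100% = positive control rescue; higher means more ATP so stronger rescue from cytokine killing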
PP1 counter – counter-screen for PP5 inhibitors: inhibitors of human PP1-alpha; P62136; purified PP1alpha, OMFP fluorescence; inhibition, % at 6.7 µM; 0.9% of 320,000 active;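 active = inhibition above the mean inhibition of all tested compounds plus 3 SD, computed separately for each screening campaign, cut at about 15% in these data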
Target sequence (P62136 whole entry, looked up): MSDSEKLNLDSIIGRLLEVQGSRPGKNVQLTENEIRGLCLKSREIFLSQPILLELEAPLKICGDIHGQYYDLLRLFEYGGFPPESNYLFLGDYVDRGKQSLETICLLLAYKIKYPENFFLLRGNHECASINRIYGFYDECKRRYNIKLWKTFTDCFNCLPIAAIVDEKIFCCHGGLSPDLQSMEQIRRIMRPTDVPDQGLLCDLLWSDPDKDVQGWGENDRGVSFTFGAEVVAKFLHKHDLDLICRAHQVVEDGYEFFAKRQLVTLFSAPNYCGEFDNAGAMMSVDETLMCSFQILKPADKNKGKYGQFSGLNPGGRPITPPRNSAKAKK
PP5 inh – inhibitors of human protein phosphatase 5 (PP5). inhibition, % at 6.7 µM. 0.18% of 320,000 active. purified PP5c, OMFP substrate fluorescence. P53041;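 active = inhibition above the campaign's mean inhibition across all tested compounds plus 3 SD, cut at about 9.5% in these data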;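 also: 0% = DMSO only and 100% = 100 µM cantharidin control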
Mdm2-MdmX conf – human Mdm2/MdmX binding inhibition, confirmed; 55% of 10,000 active; shares compounds with Mdm2 MdmX PPI; luminescent assay; inhibition, % at 8 µM; in the data active = inhibition above about 40%
FLuc counter – full-length luciferase inhibition in Mdm2/MdmX counter-screen; inhibition, % at 8 µM; AID 504607; SaOS-2 full-length luciferase counterscreen, luminescence; shares compounds with Mdm2 MdmX PPI; 77% of 6,200 active;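 active = mean inhibition at 8 µM reaching about 37%, which flags the compound as non-specific, limit read from the data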;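 also: p53-null SaOS-2 cells with luciferase driven by a doxycycline-inducible promoter; compound on cells about two nights before reading with doxycycline added after day one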
The depositor's hits bear a star; ? = inconclusive; / = no result given. Most compounds without a hit are left out; they make up all but 4.9% or so of the library.

SMILES | CSC inhib | Mdm2 MdmX PPI | Calb FLC | Beta cell apopt | PP1 counter | PP5 inh | Mdm2-MdmX conf | FLuc counter
Cc1ccccc1C(=O)O/N=C/c1c(N2CCOCC2)n(C)c2ccccc12 | -3.9 | 53.2* | 107.2* | 63.5 | -1.7 | 2.2 | 37.4 | /
Cc1cnc(C(=O)OCC(=O)Nc2ccc(Br)cc2F)cn1 | -1.4 | -9.8 | / | -3.0 | -3.8 | -0.5 | / | /
NC(N)=N/N=C/c1ccccc1 | / | -22.2 | -2.1 | / | -0.8 | 0.5 | / | /
CN(Cc1ccccc1)C(=O)Cn1c(=O)c2cccn2c2cccnc21 | -1.9 | 9.4 | -7.7 | -5.0 | 1.0 | 2.5 | / | /
Cn1nc(-c2ccccn2)nc2c(=O)n(C)c(=O)nc1-2 | 120.2* | 66.1* | 4.3 | 126.7* | 40.8* | 16.5* | 80.2* | 33.8
COc1ccc(/C=C/C(=O)Nc2ccccc2C(=O)O)cc1OC | 15.1 | 61.7* | / | / | 4.5 | -3.8 | 75.8* | 131.3*
CCn1cc(C(=O)NCCCN2CCC(C)CC2)c(=O)c2cc(S(=O)(=O)N(C)C3CCCCC3)ccc21 | 12.1 | 39.0 | 4.7 | 4.4 | 3.4 | 1.5 | / | /
COc1ccc(-c2cc(-c3c(O)c(OC)c4occc4c3OC)[nH]n2)cc1OC | 13.7 | 60.2* | 71.2 | 7.9 | 3.3 | 5.9 | 30.9 | 93.3*
O=C(N/N=C/c1ccc(O)cc1O)c1ccncc1 | 70.7 | 31.3 | -4.5 | 64.3 | -2.7 | -1.0 | / | /
CCOC(=O)Cn1c(-c2nonc2NC(=O)c2ccccc2F)nc2ccccc21 | 41.3 | 91.0* | -0.4 | 3.0 | 2.7 | -2.2 | 93.4* | 34.7
Cc1ccccc1OCC(=O)NNC(=O)c1cc(S(=O)(=O)N2CCOCC2)ccc1N1CCCC1 | 0.0 | 13.4 | -1.1 | 3.7 | -4.2 | -0.4 | / | /
COc1ccccc1N1CCN(C(=O)c2ccc3nc(-c4ccco4)c(-c4ccco4)nc3c2)CC1 | -3.7 | 53.9* | -2.0 | 6.8 | 4.3 | 6.2 | 24.2 | /
O=C(CSc1nc2ccccc2n1-c1ccccc1)Nc1ncc(Cl)cc1Cl | 45.7 | 87.6* | 21.9 | 0.0 | 7.0 | 4.7 | 81.0* | 22.4
Cn1nc(CSc2ccccc2)c(C=O)c1Cl | -4.3 | -2.8 | -34.8 | -1.3 | 1.6 | 0.4 | / | /
CCC1(C)Cc2ccccc2-c2nc(SCC(N)=O)[nH]c(=O)c21 (stereo not drawn) | / | -13.2 | -0.1 | / | -1.9 | -0.4 | / | /
COc1ccc(CC(=O)N/N=C(\C)c2cccs2)cc1 | 2.3 | 7.8 | 1.2 | -0.4 | -6.4 | -3.9 | / | /
O=C1OCCC1Sc1nnc(-c2ccc(Cl)cc2Cl)o1 (stereo not drawn) | -3.8 | 77.4* | 0.8 | 2.8 | -4.8 | 2.0 | 62.1* | 48.9*
COc1ccc2nc(C)cc(Sc3nc4ccccc4s3)c2c1 | 58.6 | 77.7* | 4.5 | -46.6 | -3.1 | 3.0 | 18.6 | /
Cc1sc(NC(=O)c2ccco2)nc1-c1ccccc1 | 25.4 | -174.7 | 24.6 | 4.5 | -4.0 | 1.8 | / | /
CC(OC(=O)CCN1C(=O)C2CC=CCC2C1=O)C(=O)Nc1cccc(Cl)c1 (stereo not drawn) | -4.0 | 13.8 | 2.4 | -1.2 | 1.9 | 0.2 | / | /
O=C(CCl)Nc1ccc(Oc2cnc3ccccc3n2)cc1 | -0.5 | 67.4* | -0.9 | -3.8 | -2.5 | -0.2 | 49.5* | 14.2
N#CC1=C(N)NC(SCC(=O)O)=C(C#N)C12CCCC2 | -6.5 | 10.4 | 1.2 | -2.1 | -4.9 | -1.6 | / | /
Cc1ccc(C(=O)CSc2nnc(CNc3ccc(C)cc3C)n2Cc2ccco2)cc1 | -11.6 | 32.0 | 4.0 | 2.8 | 9.9 | 7.2 | / | /
NS(=O)(=O)c1ccc(NC(=O)/C=C/c2cn(-c3ccccc3)nc2-c2cccc(Cl)c2)cc1 | 24.7 | 50.2* | -6.6 | 5.3 | 13.6 | -1.0 | 21.9 | /
COc1ccc(CNC(=S)NCc2ccc(Cl)cc2)cc1OC | -22.5 | 22.6 | -6.8 | -2.7 | -0.3 | 4.1 | / | /
SMILES | CSC inhib | Mdm2 MdmX PPI | Calb FLC | Beta cell apopt | PP1 counter | PP5 inh | Mdm2-MdmX conf | FLuc counter
CSC(=S)NCc1cccnc1 | 34.8 | 79.5* | 87.7* | 8.6 | -2.2 | -0.2 | 73.0* | 38.9*
O=C(NCCc1ccc(F)cc1)c1cccc(NC(=O)c2ccccc2)c1 | 0.6 | 19.1 | 14.6 | 3.8 | 7.4 | 2.6 | / | /
CC1=NN(C(N)=S)C(=O)C1N=Nc1ccc(Cl)cc1Cl (stereo not drawn) | 11.0 | -22.4 | -10.0 | 17.5 | / | / | / | /
CCCOc1ccc(NC(=O)c2c(-c3ccccc3)noc2C)cc1 | -9.2 | 9.6 | 9.4 | 4.4 | -5.3 | 0.8 | / | /
O=c1[nH]c(/C=C/c2ccc(Br)cc2)nc2c1cnn2-c1ccccc1 | / | 83.2* | -3.2 | -5.4 | 3.4 | 1.8 | 21.2 | /
O=C1c2cccc3c([N+](=O)[O-])ccc(c23)C(=O)N1O | 29.1 | 7.0 | -3.2 | 42.6 | 9.1 | 0.7 | / | /
CCCN(C(=O)c1ccc(N(C)S(=O)(=O)c2ccc(C)cc2)cc1)C1CCS(=O)(=O)C1 (stereo not drawn) | 8.2 | 17.0 | 3.7 | / | -4.0 | 0.5 | / | /
COc1ccc(C(=O)NC2CCCc3c2cnn3-c2cccc(C)c2C)o1 (stereo not drawn) | 15.0 | 73.7* | -0.7 | 14.5 | -2.3 | 1.2 | 48.4* | 46.0*
CCOc1ccc2[nH]c3c(N4CCc5ccccc5C4)ncnc3c2c1 | 86.8* | 56.8* | -0.6 | 38.6 | -3.7 | 2.8 | 59.4* | 35.8
CO/N=C\CC(=O)Nc1ccc(Oc2ccccc2)cc1 | 0.5 | 51.9* | -38.4 | -9.0 | -1.2 | 0.0 | 63.0* | 73.3*
N#C/C(=C/c1cn(CC(=O)O)c2ccccc12)C(=O)Nc1ccccc1 | 1.8 | 51.3* | -3.3 | 2.8 | -1.9 | 3.8 | -16.3 | /
COC(=O)c1ccc(CNCC(O)COc2ccc(-c3ccccc3)cc2)cc1 (stereo not drawn) | 3.0 | 6.5 | -11.3 | 1.9 | 8.2 | 4.5 | / | /
Cc1cc(C)c2nc(N3CCC(C(=O)NCCCN4CCCCC4)CC3)sc2c1 | -1.8 | 83.9* | 42.4 | 6.6 | -1.1 | 2.2 | 42.9* | 46.4*
CN=c1scc(-c2ccccc2F)n1/N=C/c1ccc[nH]1 | 31.6 | 94.0* | 2.7 | 8.0 | 7.0 | 1.6 | 97.9* | 20.6
CCn1c(=O)cc(SCC(=O)NCc2ccc(C)o2)c2ccccc21 | / | 59.6* | 2.3 | -17.0 | 1.7 | 0.1 | 36.8 | /
O=C(NC(=S)Nc1ccccc1Br)C1CCCC1 | -1.9 | 7.1 | -24.2 | 0.2 | -0.1 | 3.0 | / | /
O=C1C(Cc2ccccc2)Nc2ncnc(N3CCN(c4ccccc4)CC3)c2N1Cc1ccc(Br)cc1 (stereo not drawn) | / | 22.1 | / | 1.6 | / | / | / | /
CCN1C(=O)c2cccc3c(S(=O)(=O)Nc4ccccc4OC)ccc1c23 | / | 56.2* | 4.4 | 1.0 | -1.8 | -0.9 | 43.3* | 79.2*
